12-LOX inh: Primary qHTS assay for inhibitors of human arachidonate 12S-lipoxygenase (ALOX12): Round 2. Polyunsaturated fatty acid lipoxygenase ALOX12 (Homo sapiens), P18054. purified 12hLO, xylenol orange hydroperoxide absorbance. Potency, µM (series often up to 108 µM), inactives show top-dose activity change, negative = inhibition, hits mostly inhibitors. 1.1% of 580,000 active. AID 1671190, 2021; further: potency means the concentration at half of the fitted maximal effect
Target sequence (P18054 whole entry, looked up): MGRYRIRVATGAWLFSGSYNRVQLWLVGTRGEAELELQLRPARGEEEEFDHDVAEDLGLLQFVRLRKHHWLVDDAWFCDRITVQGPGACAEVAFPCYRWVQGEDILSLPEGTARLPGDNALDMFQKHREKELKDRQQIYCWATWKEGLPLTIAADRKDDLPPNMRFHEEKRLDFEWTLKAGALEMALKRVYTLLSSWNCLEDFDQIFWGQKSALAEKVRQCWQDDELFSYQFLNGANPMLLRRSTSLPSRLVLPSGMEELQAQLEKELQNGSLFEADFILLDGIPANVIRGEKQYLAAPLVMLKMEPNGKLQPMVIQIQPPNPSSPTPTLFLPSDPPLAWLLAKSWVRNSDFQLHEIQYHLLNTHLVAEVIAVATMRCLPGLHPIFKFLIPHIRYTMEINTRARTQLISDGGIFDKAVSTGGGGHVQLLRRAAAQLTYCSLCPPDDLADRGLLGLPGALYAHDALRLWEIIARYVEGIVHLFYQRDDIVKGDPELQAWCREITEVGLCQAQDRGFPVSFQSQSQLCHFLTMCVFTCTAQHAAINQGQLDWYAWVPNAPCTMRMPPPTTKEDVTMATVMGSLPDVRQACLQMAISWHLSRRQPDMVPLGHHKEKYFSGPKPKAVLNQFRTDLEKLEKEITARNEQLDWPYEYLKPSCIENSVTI
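Purified human 12hLO at 150 nM in 25 mM Hepes, 0.01% Triton X-100, pH 7.0, preincubated 15 min at room temperature with compound. Reaction started with 40 uM arachidonic acid, 30 min at room temperature. Hydroperoxide measured by Fe-xylenol orange, 573/405 nm absorbance ratio.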
HT1080 IDH1KD tx: qHTS for induction of synthetic lethality in tumor cells producing 2HG: qHTS for the HT-1080-IDH1KD cell line; HT-1080 IDH1 knockdown viability, ATP luminescence, 48 h; Potency, µM (top dose mostly 46.1 µM), inactives show at the top dose activity, negative = toxicity, usual class: cytotoxic; 2% of 360,000 active;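 further: potency means the concentration at half of the fitted maximal effect; 0% = DMSO wells and -100% = cell-free medium wells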
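% activity derives from luminescence (CellTiter-Glo), normalised to DMSO and no-cell wells. HT-1080-IDH1KD cells, 750/well, had 48 h compound exposure at 37 °C.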
IL-1B inflam inh: qHTS for Inhibitors of Inflammasome Signaling: IL-1-beta AlphaLISA Primary Screen; AID 743279, 2014; THP-1 LPS/ATP IL-1B secretion, AlphaLISA, 16 h; stronger effect = lower value; activity change, % at 57.5 µM; 4.7% of 360,000 active; in the data active means activity change below about -50%; inconclusive means mostly about -30% to -49%
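Secreted IL-1B measured by AlphaLISA bead assay after 16 h compound exposure of THP-1 cells; compounds (final up to 57.5 uM) added 1 h before LPS (250 ng/mL) and ATP (1.25 mM) stimulation; lower signal means less secretion.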
DT40 TDP1 CPT: qHTS for Inhibitors of human tyrosyl-DNA phosphodiesterase 1 (TDP1): qHTS in cells in presence of CPT | chicken DT40 Tdp1-/-;hTDP1 cells + 20 nM CPT, ATP luminescence, 48 h | Potency, µM (doses to about 46.2 µM), without a hit: at the top dose activity change, negative = growth inhibition, most hits filed as inhibitors | 12% of 420,000 active | AID 686979, 2013; further: potency means the concentration at half of the fitted maximal effect; nearly all actives have a fitted effect of over 55% in size
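Chicken DT40 Tdp1-/- cells stably complemented with human TDP1 were seeded at 400 cells/well in medium containing 20 nM camptothecin, exposed to pin-transferred compounds, and grown at 37 °C for at least 48 hr. Viability was read as ATP luminescence.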
DT40 TDP1 no CPT: qHTS for Inhibitors of human tyrosyl-DNA phosphodiesterase 1 (TDP1): qHTS in cells in absence of CPT | DT40 Tdp1-/- hTDP1 cells, no CPT, ATP luminescence, 48 h | Potency, µM (titrated, usually from 46.2 µM), for inactives: at the highest dose activity change, negative = growth inhibition, most hits filed as inhibitors | 15% of 420,000 active | AID 686978, 2013; further: potency means the concentration at half of the fitted maximal effect; nearly all actives have a fitted effect of over 55% in size
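Camptothecin absent (DMSO only). Human TDP1-complemented DT40 knockout cells, 400 cells/well, 37 °C for minimum 48 hr; ATP measured via CellTiter-Glo, 30 min dark incubation, luminescence.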
HT1080-NT tox: qHTS for induction of synthetic lethality in tumor cells producing 2HG: qHTS for the HT-1080-NT fibrosarcoma cell line | AID 686970, 2013 | HT-1080-NT fibrosarcoma viability, CellTiter-Glo ATP luminescence, 48 h | Potency, µM (highest dose often 46.1 µM), for the others: top-dose activity, negative = less viability, most hits filed as cytotoxic | 1.6% of 360,000 active;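 further: NT is the 2HG producing partner of a matched IDH1 knockdown line; potency means the concentration at half of the fitted maximal effect; 0% = DMSO-treated cells and -100% = media-only wells without cells; nearly all actives have a fitted effect of over 55% in size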
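A 48-hour cytotoxicity screen used HT-1080-NT cells plated 2 hours before compound delivery. ATP-based CellTiter-Glo luminescence measured viability, normalized to DMSO and no-cell controls.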
* marks the source's active call; other numbers are inactive results; ? = inconclusive; / = no result given; ! = a repeat was not active; [ ] = another dose, or the depositor's remark. The full list was thinned out, with hits kept by preference. Unless noted, the call rests on the fitted dose curve; in most records, active means well fitted curve in the direction sought with a large enough effect; inconclusive means small, poorly fitted or top-dose-only effect, or another doubt; inactive means no such curve, though single readings can be large; an effect the other way counts as inactive or inconclusive. Unless noted, on the % scale 0 is the no-effect control and ±100 the full control effect.

SMILES	12-LOX inh	HT1080 IDH1KD tx	IL-1B inflam inh	DT40 TDP1 CPT	DT40 TDP1 no CPT	HT1080-NT tox
COc1ccc(C(CNC(=O)COc2ccc(C)c(C)c2)N2CCCCC2)cc1 (stereo not given)	-14%	-1%	4	23µM*	?	-13%
O=C(N/N=C/c1ccc2c(c1)OCO2)c1cc(-c2ccccc2)nc2ccccc12	-12%	-25%	1	21µM*	10µM*	-25%
O=C(Cc1ccccc1)N1CCC2(CC1)N(c1ccccc1)C(=O)CS2(=O)=O	13%	/	/	/	/	/
c1ccc(CNc2nc(NCc3ccccc3)c3ccccc3n2)cc1	?	7.3µM*	-100*	5.8µM*	5.2µM*	15µM*
CCNC(=O)[C@@H]1C[C@H](NC(=O)CCOC)CN1Cc1ccc(F)cc1C	58%	/	/	/	/	/
O=C(c1cccs1)N1CCCn2cc(-c3ccc4c(c3)OCO4)nc21	29%	/	/	/	/	/
CCNC(=O)N1CCCCCC1CN1CCOCC1 (stereo not given)	1%	/	/	/	/	/
CC(=O)Nc1cncc(-c2cccc(C(=O)N3CCOCC3)c2)n1	-6%	1%	-3	-37%	6.5µM*	-2%
Cc1nc(C)c(-c2ccc(SCC(=O)Nc3ccc(C)c(F)c3)nn2)s1	0%	/	/	-22%	-28%	/
CCCN1CCN(CC(=O)Nc2scc(-c3ccc(Cl)cc3)c2C(=O)OC)CC1	18%	/	/	/	/	/
CC(Oc1cccc(Br)c1)C(=O)NNC(=O)c1ccc2c(c1)NC(=O)CCS2 (stereo not given)	45µM*	/	/	/	/	/
CCCCCCC[n+]1ccc(/C=C/c2c[nH]c3ccccc23)cc1	/	/	/	0.28µM*	0.32µM*	/
CCCCNC(=O)C1CCCN(S(=O)(=O)c2c(C)noc2/C=C/c2cccs2)C1 (stereo not given)	-5%	9%	?	?	13µM*	-7%
CC(C)C[C@@H](NC(=O)OC(C)(C)C)C(=O)O	1%	/	/	/	/	/
N#CC(C(=O)NCc1ccccc1)c1nc2ccccc2nc1N1CCCC1 (stereo not given)	0%	-9%	9	?	?	-1%
CCCOc1c(Cl)cc(C(=O)Nc2ccc3c(c2)OCO3)cc1OCC	34%	10µM*	-56*	?	?	?
COc1ccc(CCNC(=O)c2cnn(-c3ccc(F)cc3)c2C2CCN(C(=O)OC(C)(C)C)CC2)c(OC)c1	-28%	/	/	?	13µM*	/
Cc1cccc(OCC(=O)Nc2ccc(S(=O)(=O)Nc3onc(C)c3C)cc2)c1C	40µM*!	-17%	6	-3%	?	-7%
CCOC(=O)CSc1nc2c(sc(=S)n2-c2ccccc2)c(=O)[nH]1	-26%	2%	-11	-12%	-19%	4%
COc1ccc(CN2C(=O)CCCc3ccccc32)cc1	?	?	0	?	21µM*	-19%
CCCCn1cnc2c1c(=O)n(CC(=O)Nc1ccc(F)c(F)c1)c(=O)n2CCCC	-4%	/	/	/	/	/

From PubChem
